Reference: the supplement of paper PMC10849652
Of roughly 7,900 targets only a part is listed; those with a hit were picked by preference. About 0.6% of all pairs of compound and target were hits.

Legend:
Assay in all cases: log2 fold change, soluble protein after heating vs DMSO (PISA); higher = thermal stabilisation; K562 cells, 10 uM, 30 min; active = over 0.2 and 3.5 SD of the protein, either way, in both replicates (recomputed)
saracatinib = compound: CN1CCN(CCOc2cc(OC3CCOCC3)c3c(Nc4c(Cl)ccc5c4OCO5)ncnc3c2)CC1 [saracatinib]
Outline: (§1)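 Soluble protein was defined as the supernatant after 21,000xg for 90 min. It came from K562 cells at 2×10^6 cells/mL given 10 μM compound for 30 min, heated in aliquots for 3 min across 48°C-58°C, pooled, and extracted in PBS with 0.5% NP-40 at 4°C, and was quantified by TMTpro 16plex LC-MS/MS with equalised channel sums. Thermal stability against control samples, from duplicates, is reported as log2 fold change.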

sotrastaurin = compound: CN1CCN(c2nc(C3=C(c4c[nH]c5ccccc45)C(=O)NC3=O)c3ccccc3n2)CC1 [sotrastaurin]
Outline: as §1

alvocidib = compound: CN1CC[C@H](c2c(O)cc(O)c3c(=O)cc(-c4ccccc4Cl)oc23)[C@H](O)C1 [alvocidib]
Outline: as §1

Tubastatin A = compound: CN1CCc2c(c3ccccc3n2Cc2ccc(C(=O)NO)cc2)C1 [Tubastatin A]
Outline: as §1

[1] = compound: CNC(=O)C1=CC=CC=C1NC2=NC(=NC=C2Cl)NC3=C(C=C(C=C3)N4CCOCC4)OC
Outline: as §1

defactinib = compound: CNC(=O)c1ccc(Nc2ncc(C(F)(F)F)c(NCc3nccnc3N(C)S(C)(=O)=O)n2)cc1 [defactinib]
Outline: as §1

rucaparib = compound: CNCc1ccc(-c2[nH]c3cc(F)cc4c3c2CCNC4=O)cc1 [rucaparib]
Outline: as §1

[2] = compound: CNc1nc(-c2ccc3c(N)n[nH]c3c2)cc(N2C[C@@H](C(=O)NC3CCCCC3)CC[C@H]2C)n1
Outline: as §1

encorafenib = compound: COC(=O)N[C@@H](C)CNc1nccc(-c2cn(C(C)C)nc2-c2cc(Cl)cc(NS(C)(=O)=O)c2F)n1 [encorafenib]
Outline: as §1

[3] = compound: COC(=O)[C@H](CCSC)NC(=O)C1=C(C=C(C=C1)NC[C@H](CS)N)C2=CC=CC=C2
Outline: as §1

Measured: log2 fold change

SYF2 (UniProt O95926)
Chain of UniProt O95926 (O95926 whole entry, looked up): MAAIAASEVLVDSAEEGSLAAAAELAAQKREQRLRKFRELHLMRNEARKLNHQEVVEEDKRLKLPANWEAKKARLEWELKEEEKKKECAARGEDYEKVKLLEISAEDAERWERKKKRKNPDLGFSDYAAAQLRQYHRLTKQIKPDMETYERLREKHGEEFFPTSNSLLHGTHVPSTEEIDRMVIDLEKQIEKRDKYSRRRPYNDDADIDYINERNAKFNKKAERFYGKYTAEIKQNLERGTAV
active: alvocidib 0.383
inactive: saracatinib -0.028 | sotrastaurin -0.041 | Tubastatin A -0.016 | [1] -0.086 | defactinib 0.286 | rucaparib 0.029 | [2] -0.14 | encorafenib -0.062 | [3] 0.038

TATDN2 (UniProt Q93075)
inactive: saracatinib -0.017 | sotrastaurin 0.111 | alvocidib -0.136 | Tubastatin A -0.094 | [1] -0.002 | defactinib 0 | rucaparib -0.175 | [2] 0 | encorafenib 0.099 | [3] -0.031

SNX5 (UniProt Q9Y5X3)
inactive: saracatinib 0 | sotrastaurin -0.006 | alvocidib -0.061 | Tubastatin A -0.013 | [1] -0.117 | defactinib -0.014 | rucaparib -0.054 | [2] 0.012 | encorafenib 0.03 | [3] 0.006

TJP1 (UniProt Q07157)
inactive: saracatinib -0.049 | sotrastaurin -0.064 | alvocidib -0.114 | Tubastatin A 0.045 | [1] -0.099 | defactinib -0.16 | rucaparib 0.018 | [2] 0.003 | encorafenib 0.029 | [3] -0.056

TACC2 (UniProt O95359)
inactive: saracatinib -0.003 | sotrastaurin 0.115 | alvocidib -0.084 | Tubastatin A -0.041 | [1] 0.075 | defactinib -0.091 | rucaparib -0.045 | [2] -0.105 | encorafenib -0.013 | [3] 0.039

TAF9 (UniProt Q16594)
inactive: saracatinib 0.076 | sotrastaurin 0.021 | alvocidib 0.142 | Tubastatin A -0.023 | [1] -0.1 | defactinib 0.016 | rucaparib -0.019 | [2] -0.065 | encorafenib -0.048 | [3] 0.103

TFR2 (UniProt Q9UP52)
Chain of UniProt Q9UP52 (Q9UP52 whole entry, looked up): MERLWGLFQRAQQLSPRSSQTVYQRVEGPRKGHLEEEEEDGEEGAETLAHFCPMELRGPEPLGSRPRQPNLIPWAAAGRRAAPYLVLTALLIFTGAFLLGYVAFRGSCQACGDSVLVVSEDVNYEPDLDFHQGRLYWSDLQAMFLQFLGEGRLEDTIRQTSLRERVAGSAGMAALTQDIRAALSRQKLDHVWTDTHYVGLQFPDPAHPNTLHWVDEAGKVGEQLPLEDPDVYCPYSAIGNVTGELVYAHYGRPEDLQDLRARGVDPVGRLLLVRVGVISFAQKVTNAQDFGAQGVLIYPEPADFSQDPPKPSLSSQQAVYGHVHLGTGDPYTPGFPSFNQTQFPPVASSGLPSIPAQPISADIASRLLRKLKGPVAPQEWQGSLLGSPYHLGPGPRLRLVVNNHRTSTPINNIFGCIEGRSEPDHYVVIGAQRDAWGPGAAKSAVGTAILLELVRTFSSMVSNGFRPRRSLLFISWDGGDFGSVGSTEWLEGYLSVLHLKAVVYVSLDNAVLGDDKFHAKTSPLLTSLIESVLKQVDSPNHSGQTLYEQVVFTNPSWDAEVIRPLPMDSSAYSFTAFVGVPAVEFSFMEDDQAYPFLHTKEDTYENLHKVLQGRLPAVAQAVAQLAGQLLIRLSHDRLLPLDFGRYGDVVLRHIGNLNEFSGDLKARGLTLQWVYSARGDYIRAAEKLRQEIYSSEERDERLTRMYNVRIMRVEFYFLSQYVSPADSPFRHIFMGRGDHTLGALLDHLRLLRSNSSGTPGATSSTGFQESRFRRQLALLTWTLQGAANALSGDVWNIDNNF
inactive: saracatinib 0.007 | sotrastaurin -0.031 | alvocidib 0.029 | Tubastatin A -0.053 | [1] 0.006 | defactinib 0.029 | rucaparib 0.029 | [2] -0.129 | encorafenib -0.015 | [3] 0.009

STARD7 (UniProt Q9NQZ5)
inactive: saracatinib -0.021 | sotrastaurin 0.041 | alvocidib -0.122 | Tubastatin A -0.005 | [1] -0.012 | defactinib -0.047 | rucaparib -0.009 | [2] -0.014 | encorafenib 0.03 | [3] -0.043

STAT6 (UniProt P42226)
inactive: saracatinib 0.087 | sotrastaurin 0.115 | alvocidib -0.153 | Tubastatin A 0.101 | [1] 0.029 | defactinib -0.121 | rucaparib 0.076 | [2] 0.201 | encorafenib 0.189 | [3] -0.168

SPTBN1 (UniProt Q01082)
Chain of UniProt Q01082 (Q01082 whole entry, looked up): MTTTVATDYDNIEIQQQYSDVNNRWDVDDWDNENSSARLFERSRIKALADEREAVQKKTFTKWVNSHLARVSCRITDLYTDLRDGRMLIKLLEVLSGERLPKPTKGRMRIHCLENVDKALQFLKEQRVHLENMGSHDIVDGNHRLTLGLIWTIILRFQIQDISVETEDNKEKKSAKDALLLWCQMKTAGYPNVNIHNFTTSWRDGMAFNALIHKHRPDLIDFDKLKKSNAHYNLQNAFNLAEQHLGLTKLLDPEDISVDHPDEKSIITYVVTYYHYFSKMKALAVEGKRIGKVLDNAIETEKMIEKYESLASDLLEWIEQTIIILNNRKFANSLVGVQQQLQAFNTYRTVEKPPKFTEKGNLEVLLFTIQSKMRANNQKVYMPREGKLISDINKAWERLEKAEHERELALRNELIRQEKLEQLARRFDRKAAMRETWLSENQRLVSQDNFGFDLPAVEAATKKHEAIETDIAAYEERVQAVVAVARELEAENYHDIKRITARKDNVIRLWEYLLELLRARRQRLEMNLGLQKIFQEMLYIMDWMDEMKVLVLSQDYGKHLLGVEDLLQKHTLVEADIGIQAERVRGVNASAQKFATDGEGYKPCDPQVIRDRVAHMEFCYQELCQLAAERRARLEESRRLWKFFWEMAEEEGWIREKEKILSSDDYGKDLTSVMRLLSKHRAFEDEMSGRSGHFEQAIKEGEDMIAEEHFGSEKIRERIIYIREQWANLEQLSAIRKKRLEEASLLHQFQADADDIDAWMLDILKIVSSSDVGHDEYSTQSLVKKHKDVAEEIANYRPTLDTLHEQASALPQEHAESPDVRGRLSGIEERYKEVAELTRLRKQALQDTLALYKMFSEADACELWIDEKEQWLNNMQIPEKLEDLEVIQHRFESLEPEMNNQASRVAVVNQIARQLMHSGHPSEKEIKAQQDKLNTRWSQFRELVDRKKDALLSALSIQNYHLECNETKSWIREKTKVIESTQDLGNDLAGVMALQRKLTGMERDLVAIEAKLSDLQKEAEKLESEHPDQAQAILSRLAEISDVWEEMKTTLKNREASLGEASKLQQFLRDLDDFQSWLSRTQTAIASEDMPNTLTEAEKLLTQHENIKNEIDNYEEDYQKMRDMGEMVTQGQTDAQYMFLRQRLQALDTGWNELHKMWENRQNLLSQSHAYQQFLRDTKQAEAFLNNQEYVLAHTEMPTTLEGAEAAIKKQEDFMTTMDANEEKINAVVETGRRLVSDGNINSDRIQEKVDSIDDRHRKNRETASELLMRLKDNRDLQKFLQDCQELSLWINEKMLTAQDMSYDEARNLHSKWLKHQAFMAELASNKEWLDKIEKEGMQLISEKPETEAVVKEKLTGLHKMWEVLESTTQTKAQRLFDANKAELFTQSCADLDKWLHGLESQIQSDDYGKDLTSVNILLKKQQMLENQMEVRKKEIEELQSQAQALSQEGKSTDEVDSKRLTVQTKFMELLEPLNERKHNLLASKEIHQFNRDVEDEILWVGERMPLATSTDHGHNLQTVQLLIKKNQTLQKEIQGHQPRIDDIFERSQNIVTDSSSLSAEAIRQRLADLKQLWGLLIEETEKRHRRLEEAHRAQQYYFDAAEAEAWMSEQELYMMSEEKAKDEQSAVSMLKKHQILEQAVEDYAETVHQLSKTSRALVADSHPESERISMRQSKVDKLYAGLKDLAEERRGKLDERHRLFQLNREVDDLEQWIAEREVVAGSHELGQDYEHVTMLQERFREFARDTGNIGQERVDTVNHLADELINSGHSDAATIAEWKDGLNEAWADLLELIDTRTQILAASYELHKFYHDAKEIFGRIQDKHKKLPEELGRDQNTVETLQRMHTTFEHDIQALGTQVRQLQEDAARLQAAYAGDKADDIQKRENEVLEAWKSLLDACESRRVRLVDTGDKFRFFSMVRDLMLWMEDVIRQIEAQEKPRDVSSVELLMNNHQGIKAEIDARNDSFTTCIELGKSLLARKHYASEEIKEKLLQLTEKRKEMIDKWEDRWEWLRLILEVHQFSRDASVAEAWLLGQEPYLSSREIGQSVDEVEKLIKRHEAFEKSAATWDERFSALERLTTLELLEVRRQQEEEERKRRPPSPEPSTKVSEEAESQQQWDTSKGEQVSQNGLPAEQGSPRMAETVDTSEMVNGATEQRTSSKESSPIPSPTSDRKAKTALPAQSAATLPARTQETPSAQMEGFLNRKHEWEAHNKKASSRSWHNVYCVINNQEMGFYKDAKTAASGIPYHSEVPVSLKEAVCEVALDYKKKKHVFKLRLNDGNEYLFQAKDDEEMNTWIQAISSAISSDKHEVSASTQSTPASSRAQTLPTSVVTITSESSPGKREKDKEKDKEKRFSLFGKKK
active: sotrastaurin -0.224
inactive: saracatinib -0.019 | alvocidib -0.03 | Tubastatin A 0.042 | [1] 0.048 | defactinib -0.125 | rucaparib 0.084 | [2] -0.047 | encorafenib 0.064 | [3] -0.057

SRP72 (UniProt O76094)
inactive: saracatinib -0.102 | sotrastaurin -0.181 | alvocidib 0.069 | Tubastatin A 0.119 | [1] 0.04 | defactinib -0.035 | rucaparib 0.184 | [2] 0.055 | encorafenib 0.155 | [3] -0.134

TANK (UniProt Q92844)
inactive: saracatinib 0.118 | sotrastaurin 0.033 | alvocidib 0.081 | Tubastatin A 0.03 | [1] 0.236 | defactinib 0.045 | rucaparib -0.016 | [2] 0.052 | encorafenib 0.064 | [3] -0.03

SRSF2 (UniProt Q01130)
inactive: saracatinib -0.008 | sotrastaurin 0.089 | alvocidib 0.218 | Tubastatin A -0.034 | [1] -0.1 | defactinib 0.052 | rucaparib 0.078 | [2] -0.001 | encorafenib -0.013 | [3] 0.076

SRPRA (UniProt P08240)
inactive: saracatinib -0.001 | sotrastaurin -0.006 | alvocidib -0.014 | Tubastatin A -0.007 | [1] 0.033 | defactinib 0.022 | rucaparib 0.116 | [2] 0.06 | encorafenib 0.019 | [3] -0.044

SLC9A6 isoform 2 (UniProt Q92581)
inactive: saracatinib 0.06 | sotrastaurin 0.048 | alvocidib -0.016 | Tubastatin A -0.027 | [1] 0.001 | defactinib -0.027 | rucaparib -0.015 | [2] -0.07 | encorafenib 0.008 | [3] 0.053

SNX3 (UniProt O60493)
inactive: saracatinib -0.086 | sotrastaurin 0.038 | alvocidib -0.016 | Tubastatin A -0.005 | [1] 0.018 | defactinib -0.067 | rucaparib 0.081 | [2] 0.026 | encorafenib 0.194 | [3] -0.079

STOM (UniProt P27105)
inactive: saracatinib -0.015 | sotrastaurin 0.039 | alvocidib 0.169 | Tubastatin A 0.016 | [1] -0.019 | defactinib 0.068 | rucaparib 0.006 | [2] -0.03 | encorafenib 0.016 | [3] 0.002

TBC1D5 isoform 2 (UniProt Q92609)
inactive: saracatinib -0.033 | sotrastaurin -0.169 | alvocidib -0.077 | Tubastatin A -0.036 | [1] -0.013 | defactinib -0.088 | rucaparib 0.015 | [2] -0.159 | encorafenib 0.119 | [3] -0.055

STEAP3 isoform 2 (UniProt Q658P3)
inactive: saracatinib -0.02 | sotrastaurin -0.027 | alvocidib -0.059 | Tubastatin A -0.027 | [1] -0.025 | defactinib -0.067 | rucaparib 0.055 | [2] -0.024 | encorafenib 0.012 | [3] 0.006

ST6GAL1 (UniProt P15907)
Chain of UniProt P15907 (P15907 whole entry, looked up): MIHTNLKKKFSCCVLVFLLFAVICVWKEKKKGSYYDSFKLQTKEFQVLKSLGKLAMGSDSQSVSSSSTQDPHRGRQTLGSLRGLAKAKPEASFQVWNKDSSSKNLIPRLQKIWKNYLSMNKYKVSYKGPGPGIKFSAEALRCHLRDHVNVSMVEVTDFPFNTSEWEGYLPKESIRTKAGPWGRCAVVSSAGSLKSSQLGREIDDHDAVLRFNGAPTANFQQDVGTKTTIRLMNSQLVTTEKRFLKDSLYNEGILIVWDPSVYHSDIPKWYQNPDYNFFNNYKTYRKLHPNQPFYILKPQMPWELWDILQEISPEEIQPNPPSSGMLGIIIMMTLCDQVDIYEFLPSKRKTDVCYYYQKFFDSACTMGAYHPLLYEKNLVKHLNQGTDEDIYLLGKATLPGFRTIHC
inactive: saracatinib -0.001 | sotrastaurin 0.018 | alvocidib 0.006 | Tubastatin A 0.026 | [1] 0.159 | defactinib -0.03 | rucaparib 0.004 | [2] 0.05 | encorafenib 0.037 | [3] -0.08

SRPRB (UniProt Q9Y5M8)
inactive: saracatinib -0.03 | sotrastaurin -0.036 | alvocidib 0.002 | Tubastatin A 0.004 | [1] 0.087 | defactinib 0.026 | rucaparib 0.151 | [2] 0.032 | encorafenib -0.013 | [3] -0.064

SMAP (UniProt O00193)
inactive: saracatinib -0.035 | sotrastaurin 0.016 | alvocidib -0.015 | Tubastatin A 0.016 | [1] -0.069 | defactinib -0.001 | rucaparib -0.064 | [2] 0.009 | encorafenib -0.054 | [3] 0.013

SLC4A2 (UniProt P04920)
inactive: saracatinib 0.003 | sotrastaurin -0.029 | alvocidib -0.174 | Tubastatin A 0.066 | [1] -0.006 | defactinib 0.028 | rucaparib 0.064 | [2] 0.008 | encorafenib 0.085 | [3] -0.067

SMAP2 (UniProt Q8WU79)
Chain of UniProt Q8WU79 (Q8WU79 whole entry, looked up): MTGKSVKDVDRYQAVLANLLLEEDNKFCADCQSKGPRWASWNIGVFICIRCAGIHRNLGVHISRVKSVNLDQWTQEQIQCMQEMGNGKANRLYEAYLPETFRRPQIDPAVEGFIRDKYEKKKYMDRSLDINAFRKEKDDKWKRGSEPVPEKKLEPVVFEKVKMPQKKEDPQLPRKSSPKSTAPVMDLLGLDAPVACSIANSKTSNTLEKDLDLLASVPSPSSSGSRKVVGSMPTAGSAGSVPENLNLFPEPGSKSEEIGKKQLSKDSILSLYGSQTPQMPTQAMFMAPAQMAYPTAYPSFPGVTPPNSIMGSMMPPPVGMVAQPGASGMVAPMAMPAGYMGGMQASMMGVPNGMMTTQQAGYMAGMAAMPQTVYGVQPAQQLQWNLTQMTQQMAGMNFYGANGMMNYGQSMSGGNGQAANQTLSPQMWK
inactive: saracatinib -0.047 | sotrastaurin -0.052 | alvocidib -0.057 | Tubastatin A 0.029 | [1] 0.107 | defactinib -0.12 | rucaparib 0.114 | [2] -0.026 | encorafenib 0.087 | [3] -0.043

SRSF3 (UniProt P84103)
Chain of UniProt P84103 (P84103 whole entry, looked up): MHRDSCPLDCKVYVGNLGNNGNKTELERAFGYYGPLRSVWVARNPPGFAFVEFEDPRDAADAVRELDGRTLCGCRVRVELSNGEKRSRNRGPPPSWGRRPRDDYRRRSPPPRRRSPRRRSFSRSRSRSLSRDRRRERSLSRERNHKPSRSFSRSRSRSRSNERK
inactive: saracatinib 0.019 | sotrastaurin 0.079 | alvocidib 0.265 | Tubastatin A -0.026 | [1] -0.053 | defactinib 0.235 | rucaparib 0.257 | [2] -0.022 | encorafenib 0.023 | [3] 0.032

TIMM10 (UniProt P62072)
Chain of UniProt P62072 (P62072 whole entry, looked up): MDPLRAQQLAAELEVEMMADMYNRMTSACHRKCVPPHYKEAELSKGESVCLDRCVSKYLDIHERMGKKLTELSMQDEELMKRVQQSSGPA
inactive: saracatinib -0.058 | sotrastaurin 0.018 | alvocidib 0.08 | Tubastatin A -0.027 | [1] -0.015 | defactinib -0.073 | rucaparib -0.062 | [2] 0.039 | encorafenib -0.013 | [3] 0.002

SQSTM1 (UniProt Q13501)
Chain of UniProt Q13501 (Q13501 whole entry, looked up): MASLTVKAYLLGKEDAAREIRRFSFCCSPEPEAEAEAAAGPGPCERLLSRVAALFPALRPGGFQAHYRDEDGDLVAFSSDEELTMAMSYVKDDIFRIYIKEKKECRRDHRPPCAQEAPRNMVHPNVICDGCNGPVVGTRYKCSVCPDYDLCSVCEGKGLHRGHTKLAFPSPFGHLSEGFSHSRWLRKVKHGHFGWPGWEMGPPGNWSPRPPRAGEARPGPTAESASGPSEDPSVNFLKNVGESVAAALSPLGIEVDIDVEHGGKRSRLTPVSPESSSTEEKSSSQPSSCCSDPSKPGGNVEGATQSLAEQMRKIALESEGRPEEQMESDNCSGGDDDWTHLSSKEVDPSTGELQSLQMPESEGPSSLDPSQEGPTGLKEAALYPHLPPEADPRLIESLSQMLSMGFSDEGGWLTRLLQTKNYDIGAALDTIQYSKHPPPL
inactive: saracatinib -0.038 | sotrastaurin -0.073 | alvocidib -0.149 | Tubastatin A -0.022 | [1] -0.024 | defactinib -0.074 | rucaparib -0.021 | [2] -0.048 | encorafenib 0.012 | [3] 0.051

SMARCA5 (UniProt O60264)
inactive: saracatinib -0.084 | sotrastaurin -0.235 | alvocidib -0.193 | Tubastatin A 0.082 | [1] 0.038 | defactinib -0.145 | rucaparib 0.035 | [2] 0.065 | encorafenib 0.116 | [3] 0.01

SSB (UniProt P05455)
inactive: saracatinib -0.001 | sotrastaurin -0.158 | alvocidib -0.123 | Tubastatin A 0.015 | [1] 0.016 | defactinib -0.187 | rucaparib -0.031 | [2] -0.089 | encorafenib 0 | [3] 0.042
